Source: PubChem
An excerpt weighted towards active compounds, which were near 3.3% of everything screened.
AmpC detergent = qHTS Inhibitors of AmpC Beta-Lactamase (assay with detergent); Potency, µM (series often up to 114 µM), actives largely listed as inhibitors; AmpC hydrolysis of nitrocefin, absorbance 480 nm, 0.01% Triton; P00811; AID 485294, 2010; actives 0.041% (n = 370,000); also: nearly all actives have a fitted effect of over 25% in size
Target sequence (P00811 whole entry, looked up): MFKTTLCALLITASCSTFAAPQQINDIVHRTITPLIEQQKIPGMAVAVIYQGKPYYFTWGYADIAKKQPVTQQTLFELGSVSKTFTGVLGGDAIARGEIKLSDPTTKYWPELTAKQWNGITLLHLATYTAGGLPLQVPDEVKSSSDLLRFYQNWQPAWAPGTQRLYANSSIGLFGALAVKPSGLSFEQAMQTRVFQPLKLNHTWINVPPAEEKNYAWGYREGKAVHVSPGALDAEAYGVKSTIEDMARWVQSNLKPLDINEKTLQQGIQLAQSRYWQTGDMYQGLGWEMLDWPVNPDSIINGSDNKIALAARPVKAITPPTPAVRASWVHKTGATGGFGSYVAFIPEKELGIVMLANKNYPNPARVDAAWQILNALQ
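20 mM phosphate pH 7.0 + 0.01% (detergent screen) or 0.0001% Triton X-100; 5.3 nM AmpC reagent; cpd preinc 15 min RT; nitrocefin (800 uM stock) to start; A480 q20 s × 4 min; Activity was normalised to no-enzyme and no-compound control wells.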
AmpC no deterg = qHTS Inhibitors of AmpC Beta-Lactamase (assay without detergent). actives 0.52% (n = 330,000). AmpC nitrocefin hydrolysis, absorbance 480 nm, 0.0001% Triton. P00811. Potency, µM (series often up to 57.1 µM), usual class: inhibitors. AID 485341, 2010; also: nearly all actives have a fitted effect of over 20% in size
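20 mM phosphate pH 7.0 + 0.01% (detergent screen) or 0.0001% Triton X-100; 5.3 nM AmpC reagent; cpd preinc 15 min RT; nitrocefin (800 uM stock) to start; A480 q20 s × 4 min; Activity was normalised to no-enzyme and no-compound control wells.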
Sm TGR block = qHTS Assay for the Inhibitors of Schistosoma Mansoni Peroxiredoxins; Schistosoma mansoni thioredoxin glutathione reductase (TGR), Q962Y6; purified TGR, DTNB reduction, TNB absorbance 405 nm; Potency, µM (series often up to 114 µM), actives largely listed as inhibitors; actives 3% (n = 360,000); also: nearly all actives have a fitted effect of over 60% in size
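First, TGR (20 nM dispensed) and NADPH were mixed with compound. Second, a 15 min room-temperature incubation followed. Third, further NADPH and then DTNB were added to start the reaction. Finally, TNB absorbance was monitored kinetically.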
Of the large screens only hits and unclear results are named; the others gave an inactive call. Calls follow the shape of the dose curve; as a rule, active = well fitted curve in the direction sought with a large enough effect; inconclusive = small, poorly fitted or top-dose-only effect, or another doubt; inactive = no such curve, though single readings can be large; an effect the other way counts as inactive or inconclusive.

COc1cc(/C=C2\COC/C(=C\c3ccc(O)c(OC)c3)C2=O)ccc1O	Sm TGR block 50µM
CC1CCN(S(=O)(=O)c2ccc3c(c2)N(CC(=O)N(C)Cc2ccccc2)C(=O)CO3)CC1	none (no result: AmpC no deterg)
CCS(=O)(=O)N1CCc2cc(C(=O)N3CCN(c4ccc(OC)cc4)CC3)ccc21	none (no result: AmpC no deterg)
O=C1CC(SCc2nc3ccccc3[nH]2)C(=O)N1c1ccc(F)c(Cl)c1 (stereo not drawn)	Sm TGR block 40µM
CCc1nn2c(=O)c(S(=O)(=O)Nc3ccc(C)c(C)c3)c(C)nc2s1	none (no result: AmpC no deterg)
Cc1ccc(C)c(NC(=S)Nc2cccc3cnccc23)c1	Sm TGR block inconclusive
CCOC(=O)c1sc(NC(=O)c2cc(-c3ccc(F)cc3)on2)c(C(=O)OCC)c1C	none (no result: AmpC no deterg)
O=C(CCSCc1cnn(-c2ccccc2)c1-n1cccc1)NCc1ccccc1Cl	none (no result: AmpC no deterg)
Cc1ccc(CNS(=O)(=O)c2cc3c(cc2Cl)NC(=O)CO3)o1	Sm TGR block 32µM (no result: AmpC no deterg)
CC(COc1cccc2ccccc12)CN1CCN(C)CC1 (stereo not drawn)	AmpC detergent inconclusive, Sm TGR block 25µM
COc1ccc(NC(=S)NCCCCCC(=O)C[N+](=O)[O-])cc1	Sm TGR block 20µM
CCc1ccc(-n2c(SCc3ccccc3C)nc3[nH]ncc3c2=O)cc1	none (no result: AmpC no deterg)
COc1ccc(NC(=O)Cn2ncc(Cl)c(Cl)c2=O)cc1S(=O)(=O)N1CCOCC1	Sm TGR block 10µM
O=C(Nc1ccc(Cl)cc1)C1C2CCC3C(CCC21)C3(Cl)Cl (stereo not drawn)	none
COc1cc(CN2CCCC(C(=O)c3ccc4c5c(cccc35)CC4)C2)cc(OC)c1O (stereo not drawn)	Sm TGR block 14µM
Cc1ccc(S(=O)(=O)N2CCCc3cc(NC(=O)c4ccc(C(C)(C)C)cc4)ccc32)cc1	none (no result: AmpC no deterg)
C#CCOCCOCCOCCNc1nc(N2CCN(C(=O)C([C@@H](C)CC)n3cc(C(N)CC(C)C)nn3)CC2)nc(N2CCN(C(=O)[C@H](CCC(=O)O)n3cc(C(N)[C@H](C)CC)nn3)CC2)n1 (stereo partly drawn)	none
NS(=O)(=O)c1ccc(NNC(=O)c2ccccc2)cc1	none
C[C@H]1CCC[C@@H](O)CCC/C=C/c2cc(O)cc(O)c2C(=O)O1	none
CC1CCc2c(sc(NC(=O)c3cc(-c4ccc(F)cc4)on3)c2C(N)=O)C1 (stereo not drawn)	none (no result: AmpC no deterg)
CCCCCC(=O)Nc1cccc(C2=NOC3(C2)C[C@H](C(N)=O)N(C(=O)[C@H]2CCC(=O)N2)C3)c1 (stereo partly drawn)	none
COc1cccc(N2CC(NC(=O)CCCc3ccccc3)CC2=O)c1 (stereo not drawn)	none (no result: AmpC no deterg)
O=C(Nc1nccs1)C1CC(=O)N(Cc2ccco2)C1 (stereo not drawn)	Sm TGR block 10µM
Cc1ccc(S(=O)(=O)CCC(=O)c2cccc([N+](=O)[O-])c2)cc1	Sm TGR block inconclusive
CCOc1cc(C2CC(=O)N3CN(C4CCCCC4)CSC3=C2C#N)ccc1O (stereo not drawn)	AmpC detergent inconclusive, AmpC no deterg inconclusive, Sm TGR block 10µM
CCOc1cc(C2CC(=O)NC(SCC)=C2C#N)ccc1O (stereo not drawn)	none
O=C(Nc1ccc(-c2nc3cc(Cl)ccc3o2)cc1)c1cc2ccccc2o1	none (no result: AmpC no deterg)
COc1cccc(C(=O)Nc2nc(-c3nnn(-c4ccccc4C(F)(F)F)c3C)ns2)c1	none (no result: AmpC no deterg)
O=C(NC(c1ccccc1)c1cc(Cl)c2cccnc2c1O)c1cccnc1 (stereo not drawn)	none
COc1ccccc1NC(=O)c1cnc(SCC(=O)N2CCCc3ccccc32)n(C)c1=O	none (no result: AmpC no deterg)
CCc1ccc(NC(=O)CSc2nc(=O)n(Cc3ccncc3)c3c2CCC3)cc1	none (no result: AmpC no deterg)
COC(=O)c1c(SCC(=O)Nc2cc(F)ccc2F)[nH]c2ccc(C)cc2c1=O	none (no result: AmpC no deterg)
CCC(=O)Nc1ccc(CC)cc1-c1nc2ccccc2n(CC(=O)Nc2ccccc2C)c1=O	none (no result: AmpC no deterg)
COc1ccc(CN(Cc2ccco2)c2cnc(S(C)(=O)=O)nc2C(=O)Nc2ccc(C)c(Cl)c2)cc1	none (no result: AmpC no deterg)
CC1CCc2c(sc3nnn(CC(=O)Nc4cccc(C(F)(F)F)c4)c(=O)c23)C1 (stereo not drawn)	none (no result: AmpC no deterg)
CC1CN(C(=O)c2ccc(COc3ccccc3Cl)o2)CC(C)O1 (stereo not drawn)	none
CCOC(=O)c1cc(-c2ccccc2)n(CCCC(=O)Nc2ccc(C)cc2Cl)c1C	none (no result: AmpC no deterg)
CC1(C)Cc2c(C#N)c(NCC3CCCO3)nc(-c3ccco3)c2CO1 (stereo not drawn)	Sm TGR block 4.47µM
CCn1c(CNC(=O)c2ccc(OC)cc2)nnc1SCC(=O)Nc1ccccc1	none (no result: AmpC no deterg)
Oc1ccc(Cl)cc1-c1cc(-c2ccco2)[nH]n1	Sm TGR block 45µM
Cc1ccc(CCNC(=O)CS(=O)Cc2nc(-c3ccccc3F)oc2C)cc1 (stereo not drawn)	Sm TGR block inconclusive
Cc1ccc(/C(O)=C2/C(=O)C(=O)N(CCN3CCOCC3)C2c2cccnc2)cc1 (stereo not drawn)	AmpC detergent inconclusive
Cc1ccc(CNC(=O)CS(=O)Cc2nc(-c3cccs3)oc2C)cc1 (stereo not drawn)	AmpC detergent inconclusive, Sm TGR block 25µM
Cc1ncc(CSc2nnnn2-c2ccccc2)c(N)n1	AmpC detergent inconclusive, Sm TGR block 45µM
COc1ccccc1C(NC(C)=O)c1cc(Cl)c2cccnc2c1O (stereo not drawn)	none
COc1ccc(-n2c(-c3ccc(Cl)cc3)cc3c2CC(C)(C)CC3=O)c(OC)c1	none (no result: AmpC no deterg)
N#Cc1c2c(c(=S)n(-c3ccccc3)c1N)CCCC2	AmpC detergent inconclusive, Sm TGR block 40µM
COc1ccc(-c2csc(N(Cc3ccco3)C(=O)c3cccs3)n2)cc1	Sm TGR block 13µM
COc1ccc(CCNc2oc(COc3ccc(F)cc3)nc2C#N)cc1	none
CCC(=O)Nc1cc(C)c(NC(=O)c2ccco2)cn1	none
CCOC(=O)c1sc(N(Cc2ccccc2)C(=O)COC(=O)c2ccccc2O)nc1C	none
O=C(OCC(=O)C12CC3CC(CC(C3)C1)C2)c1ccc(O)cc1	none (no result: AmpC detergent, Sm TGR block)
COc1ccccc1CNc1ccc(-c2nc(C)no2)cc1[N+](=O)[O-]	none (no result: AmpC no deterg)
N#Cc1cccc(NC(=O)C2CCN(c3cnccn3)CC2)c1	none (no result: AmpC no deterg)
Cc1ccc(-c2cc(C(=O)NCC(c3ccccc3)N(C)C)c3ccccc3n2)o1 (stereo not drawn)	none (no result: AmpC detergent, Sm TGR block)
CC1=C(C(=O)Nc2ccccc2)C(c2ccncc2)n2nc(SCc3ccccc3Cl)nc2N1 (stereo not drawn)	none (no result: AmpC no deterg)
O=C(CC1C(=O)NCCN1Cc1ccc(F)c(F)c1)NCCn1cccn1 (stereo not drawn)	Sm TGR block 45µM
CCc1ccc(OC(C)c2nc(-c3ccc(-n4cccc4)cc3)no2)cc1 (stereo not drawn)	none (no result: AmpC no deterg)
CC(=O)N1CCC2(CC1)CC(=O)c1cc(OCC(=O)NCc3ccco3)ccc1O2	AmpC detergent inconclusive, Sm TGR block 25µM
O=C(Cn1nc(Cc2cccnc2)c2ccccc2c1=O)Nc1ccc2c(c1)OCO2	AmpC no deterg 10µM
Cc1nc2c(sc3nc4c(cc32)COC(C)(C)C4)c(=O)n1CC(=O)NCc1ccco1	Sm TGR block 39.8µM
O=C(O)c1ccc(N2C(=O)CC(N3CCN(c4cccc(Cl)c4)CC3)C2=O)cc1 (stereo not drawn)	Sm TGR block 50µM
Cc1c(Cl)cccc1NC(=O)c1oc2ccc(S(=O)(=O)N3CCCCCC3)cc2c1C	none (no result: AmpC no deterg)
Cc1nc2ccc(N=NN(C)C)cc2[nH]1	Sm TGR block 20µM
COc1ccc(/C=N\Nc2ccccc2[N+](=O)[O-])c(C(=O)O)c1OC	none
